How the values were obtained:
[1] = biological target: Death-associated protein kinase 1 (Homo sapiens) (UniProt P53355); details: at 1 µM;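 also: each value is a mean inhibition figure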
[2] = biological target: T1, Serine/threonine-protein kinase DCLK2 (Homo sapiens) (UniProt Q8N568); details: at 0.1 µM
T1 sequence (whole entry): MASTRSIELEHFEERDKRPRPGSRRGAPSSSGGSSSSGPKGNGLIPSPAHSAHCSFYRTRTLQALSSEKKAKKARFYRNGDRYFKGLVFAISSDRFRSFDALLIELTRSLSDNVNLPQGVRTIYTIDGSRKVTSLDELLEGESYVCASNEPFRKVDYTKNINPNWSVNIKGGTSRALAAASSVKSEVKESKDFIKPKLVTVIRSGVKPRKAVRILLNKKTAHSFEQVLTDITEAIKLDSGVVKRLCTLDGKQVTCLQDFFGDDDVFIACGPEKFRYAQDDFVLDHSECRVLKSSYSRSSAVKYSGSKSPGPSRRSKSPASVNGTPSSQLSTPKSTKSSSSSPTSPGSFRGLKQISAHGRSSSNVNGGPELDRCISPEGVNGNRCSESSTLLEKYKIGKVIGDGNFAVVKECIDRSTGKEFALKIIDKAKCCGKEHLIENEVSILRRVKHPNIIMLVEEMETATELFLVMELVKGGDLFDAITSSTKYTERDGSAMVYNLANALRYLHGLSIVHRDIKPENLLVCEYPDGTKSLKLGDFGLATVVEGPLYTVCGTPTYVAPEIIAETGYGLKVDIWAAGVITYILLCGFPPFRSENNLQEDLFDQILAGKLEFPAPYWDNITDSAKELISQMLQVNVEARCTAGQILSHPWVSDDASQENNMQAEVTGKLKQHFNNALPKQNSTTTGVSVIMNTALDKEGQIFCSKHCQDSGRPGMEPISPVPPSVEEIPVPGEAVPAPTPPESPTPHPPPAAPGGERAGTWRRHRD

[3] = biological target: T1, Serine/threonine-protein kinase DCLK2 (Homo sapiens); details: at 1 µM
[4] = biological target: MAP kinase-activated protein kinase 2 (Homo sapiens) (UniProt P49137); details: at 0.1 µM
MAP kinase-activated protein kinase 2 (Homo sapiens), sequence (P49137 whole entry, looked up): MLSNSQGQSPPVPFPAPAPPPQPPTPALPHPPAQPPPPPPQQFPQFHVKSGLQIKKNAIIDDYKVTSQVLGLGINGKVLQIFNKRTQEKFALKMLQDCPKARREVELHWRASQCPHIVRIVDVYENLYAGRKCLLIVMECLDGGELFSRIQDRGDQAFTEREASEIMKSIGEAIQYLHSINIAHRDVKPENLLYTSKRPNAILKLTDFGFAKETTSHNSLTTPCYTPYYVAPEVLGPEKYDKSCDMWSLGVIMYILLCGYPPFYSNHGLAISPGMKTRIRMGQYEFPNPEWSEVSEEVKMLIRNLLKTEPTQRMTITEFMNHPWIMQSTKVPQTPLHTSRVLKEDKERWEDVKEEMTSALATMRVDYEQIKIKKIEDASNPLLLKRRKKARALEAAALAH

[5] = biological target: MAP kinase-activated protein kinase 2 (Homo sapiens) (UniProt P49137); details: at 1 µM
[6] = biological target: MAP kinase-activated protein kinase 3 (Homo sapiens) (UniProt Q16644); details: at 0.1 µM
MAP kinase-activated protein kinase 3 (Homo sapiens), sequence (Q16644 whole entry, looked up): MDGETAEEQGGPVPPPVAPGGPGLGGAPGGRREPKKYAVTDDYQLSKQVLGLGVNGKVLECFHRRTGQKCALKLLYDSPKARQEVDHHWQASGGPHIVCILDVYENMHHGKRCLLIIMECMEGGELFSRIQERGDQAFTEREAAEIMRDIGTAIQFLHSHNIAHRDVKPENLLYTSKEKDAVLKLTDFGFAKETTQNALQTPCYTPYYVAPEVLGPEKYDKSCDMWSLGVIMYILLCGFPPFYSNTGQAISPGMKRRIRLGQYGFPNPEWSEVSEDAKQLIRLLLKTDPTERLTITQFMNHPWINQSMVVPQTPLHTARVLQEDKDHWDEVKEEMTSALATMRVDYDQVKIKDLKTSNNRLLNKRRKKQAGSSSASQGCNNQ

[7] = biological target: MAP kinase-activated protein kinase 3 (Homo sapiens) (UniProt Q16644); details: at 1 µM
[8] = biological target: Serine/threonine-protein kinase MARK1 (Homo sapiens) (UniProt Q9P0L2); details: at 0.1 µM
Serine/threonine-protein kinase MARK1 (Homo sapiens), sequence (Q9P0L2 whole entry, looked up): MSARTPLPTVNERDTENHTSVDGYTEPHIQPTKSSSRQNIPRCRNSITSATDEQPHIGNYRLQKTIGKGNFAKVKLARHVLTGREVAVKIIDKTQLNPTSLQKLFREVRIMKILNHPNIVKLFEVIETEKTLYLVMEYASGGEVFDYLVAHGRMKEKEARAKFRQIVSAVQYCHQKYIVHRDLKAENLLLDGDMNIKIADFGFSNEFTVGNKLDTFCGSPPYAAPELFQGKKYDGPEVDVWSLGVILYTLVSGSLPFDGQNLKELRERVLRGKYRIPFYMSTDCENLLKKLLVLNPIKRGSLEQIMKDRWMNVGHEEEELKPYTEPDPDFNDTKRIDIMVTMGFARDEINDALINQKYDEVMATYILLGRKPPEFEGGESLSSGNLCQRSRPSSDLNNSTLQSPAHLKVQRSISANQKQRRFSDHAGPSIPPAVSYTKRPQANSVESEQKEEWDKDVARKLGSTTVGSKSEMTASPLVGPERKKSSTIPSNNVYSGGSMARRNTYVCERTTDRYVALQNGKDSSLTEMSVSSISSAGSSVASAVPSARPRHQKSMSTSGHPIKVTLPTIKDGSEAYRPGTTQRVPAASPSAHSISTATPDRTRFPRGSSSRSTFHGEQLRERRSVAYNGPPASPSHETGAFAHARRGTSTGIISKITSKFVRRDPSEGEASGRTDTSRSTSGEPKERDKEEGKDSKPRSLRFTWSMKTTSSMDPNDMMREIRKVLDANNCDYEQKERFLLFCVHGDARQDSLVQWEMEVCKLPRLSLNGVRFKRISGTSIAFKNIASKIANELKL

[9] = biological target: Serine/threonine-protein kinase MARK1 (Homo sapiens) (UniProt Q9P0L2); details: at 1 µM
[10] = biological target: MAP/microtubule affinity-regulating kinase 3 (Homo sapiens) (UniProt P27448); details: at 0.1 µM
[11] = biological target: MAP/microtubule affinity-regulating kinase 3 (Homo sapiens) (UniProt P27448); details: at 1 µM
[12] = biological target: T2, MAP/microtubule affinity-regulating kinase 4 (Homo sapiens) (UniProt Q96L34); details: at 0.1 µM
T2 sequence (whole entry): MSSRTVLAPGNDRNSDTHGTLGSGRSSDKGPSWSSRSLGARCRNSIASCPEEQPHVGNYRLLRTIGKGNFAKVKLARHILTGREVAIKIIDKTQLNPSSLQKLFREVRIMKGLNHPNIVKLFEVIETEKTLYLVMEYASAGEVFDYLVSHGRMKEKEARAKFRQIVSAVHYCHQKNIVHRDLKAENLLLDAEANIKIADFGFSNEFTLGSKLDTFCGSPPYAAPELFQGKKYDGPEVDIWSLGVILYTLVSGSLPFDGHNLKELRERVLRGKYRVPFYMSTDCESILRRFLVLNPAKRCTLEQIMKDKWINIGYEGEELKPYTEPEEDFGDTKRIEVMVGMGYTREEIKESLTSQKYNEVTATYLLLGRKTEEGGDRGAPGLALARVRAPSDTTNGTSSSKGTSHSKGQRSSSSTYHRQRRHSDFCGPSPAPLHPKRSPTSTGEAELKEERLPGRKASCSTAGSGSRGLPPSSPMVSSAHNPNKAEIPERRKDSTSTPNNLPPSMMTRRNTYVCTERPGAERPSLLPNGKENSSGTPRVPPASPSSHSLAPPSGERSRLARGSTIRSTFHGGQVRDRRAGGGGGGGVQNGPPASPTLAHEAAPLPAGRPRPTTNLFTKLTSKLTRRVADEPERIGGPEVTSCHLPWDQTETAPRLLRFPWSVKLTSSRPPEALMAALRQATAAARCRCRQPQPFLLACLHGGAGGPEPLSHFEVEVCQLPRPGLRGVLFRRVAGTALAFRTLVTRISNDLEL

[13] = biological target: T2, MAP/microtubule affinity-regulating kinase 4 (Homo sapiens); details: at 1 µM
[14] = biological target: Maternal embryonic leucine zipper kinase (Homo sapiens) (UniProt Q14680); details: at 0.1 µM
Maternal embryonic leucine zipper kinase (Homo sapiens), sequence (Q14680 whole entry, looked up): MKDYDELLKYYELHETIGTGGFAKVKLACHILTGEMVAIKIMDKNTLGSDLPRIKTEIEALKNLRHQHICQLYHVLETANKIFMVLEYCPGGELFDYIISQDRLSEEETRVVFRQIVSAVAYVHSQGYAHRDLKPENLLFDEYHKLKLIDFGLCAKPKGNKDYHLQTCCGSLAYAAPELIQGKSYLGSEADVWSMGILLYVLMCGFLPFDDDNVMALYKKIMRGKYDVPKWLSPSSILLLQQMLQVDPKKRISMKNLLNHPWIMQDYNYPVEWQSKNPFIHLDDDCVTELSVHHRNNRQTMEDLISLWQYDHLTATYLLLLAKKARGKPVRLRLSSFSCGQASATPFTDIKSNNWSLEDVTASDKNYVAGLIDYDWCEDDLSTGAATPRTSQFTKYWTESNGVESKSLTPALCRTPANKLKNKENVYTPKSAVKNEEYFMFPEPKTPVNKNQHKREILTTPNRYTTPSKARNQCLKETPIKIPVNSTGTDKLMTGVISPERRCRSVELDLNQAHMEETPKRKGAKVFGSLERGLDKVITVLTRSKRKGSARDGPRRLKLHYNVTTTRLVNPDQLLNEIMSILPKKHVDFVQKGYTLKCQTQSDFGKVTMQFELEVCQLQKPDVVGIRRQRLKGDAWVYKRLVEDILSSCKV

[15] = biological target: Maternal embryonic leucine zipper kinase (Homo sapiens) (UniProt Q14680); details: at 1 µM
[16] = biological target: MAP kinase-interacting serine/threonine-protein kinase 1 (Homo sapiens) (UniProt Q9BUB5); details: at 0.1 µM
MAP kinase-interacting serine/threonine-protein kinase 1 (Homo sapiens), sequence (Q9BUB5 whole entry, looked up): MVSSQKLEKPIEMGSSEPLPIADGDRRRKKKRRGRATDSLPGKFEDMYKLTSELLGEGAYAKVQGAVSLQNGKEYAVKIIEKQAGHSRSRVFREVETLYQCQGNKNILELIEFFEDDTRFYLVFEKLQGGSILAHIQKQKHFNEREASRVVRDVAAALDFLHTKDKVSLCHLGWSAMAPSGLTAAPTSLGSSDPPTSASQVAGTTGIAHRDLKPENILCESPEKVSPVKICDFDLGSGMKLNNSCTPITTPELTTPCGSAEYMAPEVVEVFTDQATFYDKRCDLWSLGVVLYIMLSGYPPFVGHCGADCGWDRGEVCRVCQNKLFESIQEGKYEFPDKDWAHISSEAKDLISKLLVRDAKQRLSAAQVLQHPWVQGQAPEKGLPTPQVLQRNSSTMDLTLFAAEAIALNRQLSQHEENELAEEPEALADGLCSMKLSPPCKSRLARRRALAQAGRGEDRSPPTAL

[17] = biological target: MAP kinase-interacting serine/threonine-protein kinase 1 (Homo sapiens) (UniProt Q9BUB5); details: at 1 µM
[18] = biological target: MAP kinase-interacting serine/threonine-protein kinase 2 (Homo sapiens) (UniProt Q9HBH9); details: at 0.1 µM
MAP kinase-interacting serine/threonine-protein kinase 2 (Homo sapiens), sequence (Q9HBH9 whole entry, looked up): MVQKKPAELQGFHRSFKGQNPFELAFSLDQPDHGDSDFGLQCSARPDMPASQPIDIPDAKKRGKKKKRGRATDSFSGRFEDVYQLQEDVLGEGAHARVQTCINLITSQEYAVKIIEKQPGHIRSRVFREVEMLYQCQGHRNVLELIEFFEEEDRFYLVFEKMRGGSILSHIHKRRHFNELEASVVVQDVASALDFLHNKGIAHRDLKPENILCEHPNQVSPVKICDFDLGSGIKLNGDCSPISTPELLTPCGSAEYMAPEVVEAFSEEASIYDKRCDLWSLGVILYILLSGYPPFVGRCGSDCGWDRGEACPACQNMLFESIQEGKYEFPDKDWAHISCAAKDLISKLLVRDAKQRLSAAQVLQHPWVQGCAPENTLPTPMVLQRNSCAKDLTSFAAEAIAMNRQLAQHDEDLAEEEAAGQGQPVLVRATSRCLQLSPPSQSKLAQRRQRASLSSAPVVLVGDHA

[19] = biological target: MAP kinase-interacting serine/threonine-protein kinase 2 (Homo sapiens) (UniProt Q9HBH9); details: at 1 µM
[20] = biological target: Serine/threonine-protein kinase MARK2 (Homo sapiens) (UniProt Q7KZI7); details: at 0.1 µM;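 also: mean percent inhibition of PAR-1Balpha kinase activity, reported from the GSK PKIS screen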

Death-associated protein kinase 1 (Homo sapiens), sequence (P53355 whole entry, looked up): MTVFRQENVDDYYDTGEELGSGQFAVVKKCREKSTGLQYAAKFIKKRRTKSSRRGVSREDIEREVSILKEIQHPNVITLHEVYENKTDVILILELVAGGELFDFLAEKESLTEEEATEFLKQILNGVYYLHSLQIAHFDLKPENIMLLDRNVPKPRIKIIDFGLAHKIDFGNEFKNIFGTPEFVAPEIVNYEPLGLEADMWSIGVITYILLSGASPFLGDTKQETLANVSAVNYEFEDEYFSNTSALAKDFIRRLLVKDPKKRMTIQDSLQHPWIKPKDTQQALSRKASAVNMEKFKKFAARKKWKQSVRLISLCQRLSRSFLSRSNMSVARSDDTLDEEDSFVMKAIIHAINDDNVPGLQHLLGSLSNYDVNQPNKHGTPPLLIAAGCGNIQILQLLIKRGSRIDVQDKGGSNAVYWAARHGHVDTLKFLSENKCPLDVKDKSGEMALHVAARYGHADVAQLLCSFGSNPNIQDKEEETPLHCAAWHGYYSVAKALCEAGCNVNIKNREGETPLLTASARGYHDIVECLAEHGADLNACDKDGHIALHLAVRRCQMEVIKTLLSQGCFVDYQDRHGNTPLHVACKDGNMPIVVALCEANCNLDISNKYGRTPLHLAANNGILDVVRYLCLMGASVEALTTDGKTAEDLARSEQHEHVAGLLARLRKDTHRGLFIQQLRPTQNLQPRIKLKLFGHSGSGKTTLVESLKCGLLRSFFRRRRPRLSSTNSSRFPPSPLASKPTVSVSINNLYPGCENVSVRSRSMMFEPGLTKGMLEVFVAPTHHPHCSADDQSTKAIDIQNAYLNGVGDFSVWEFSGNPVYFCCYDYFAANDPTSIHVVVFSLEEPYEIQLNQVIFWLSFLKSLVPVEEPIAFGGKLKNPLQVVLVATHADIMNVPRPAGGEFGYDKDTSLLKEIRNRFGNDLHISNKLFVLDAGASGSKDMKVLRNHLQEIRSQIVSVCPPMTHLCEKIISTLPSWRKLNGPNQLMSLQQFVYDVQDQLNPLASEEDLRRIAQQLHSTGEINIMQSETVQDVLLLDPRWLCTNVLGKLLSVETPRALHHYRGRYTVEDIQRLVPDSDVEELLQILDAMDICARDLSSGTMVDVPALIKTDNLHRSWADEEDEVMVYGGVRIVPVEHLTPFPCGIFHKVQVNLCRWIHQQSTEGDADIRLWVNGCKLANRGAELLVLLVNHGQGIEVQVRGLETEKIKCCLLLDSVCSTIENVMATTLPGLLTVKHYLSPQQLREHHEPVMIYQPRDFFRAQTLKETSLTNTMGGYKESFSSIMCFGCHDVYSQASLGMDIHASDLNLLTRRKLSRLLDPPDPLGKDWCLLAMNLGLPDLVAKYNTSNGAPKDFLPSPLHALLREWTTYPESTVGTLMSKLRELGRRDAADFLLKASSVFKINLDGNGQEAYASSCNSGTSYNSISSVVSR

SMILES | inhibition [1] | inhibition [2] | inhibition [3] | inhibition [4] | inhibition [5] | inhibition [6] | inhibition [7] | inhibition [8] | inhibition [9] | inhibition [10] | inhibition [11] | inhibition [12] | inhibition [13] | inhibition [14] | inhibition [15] | inhibition [16] | inhibition [17] | inhibition [18] | inhibition [19] | inhibition [20]
CCCN1CCC=C(c2ccc(Nc3nc(Nc4ccccc4C(N)=O)c4cc[nH]c4n3)c(C)c2)C1 | 6.22% | -0.54% | 3.15% | 2.63% | 4.94% | 3.15% | 6.16% | 2.76% | 16.1% | 2.37% | 20.8% | 3.18% | 13.7% | 10% | 44.7% | 2.32% | 3.91% | 1.78% | 7.47% | 1.68%
COc1ccc(COc2ccc(Cc3cnc(N)nc3N)cc2OC)cc1 | 9.42% | 0.28% | 8.82% | 2.95% | 3.22% | 6.15% | 7.43% | 2.6% | 0.09% | 4.54% | 2.06% | 2.83% | 1.47% | 0.82% | -1.43% | 10.8% | 0.82% | 3.14% | 0.25% | 1.26%
COc1cc2c(cc1Nc1nc(N3CCc4ccccc43)c3cc[nH]c3n1)N(C(=O)CN(C)C)CC2 | 5.32% | -0.1% | -1.1% | 1.24% | 1.57% | 1.99% | 0.18% | 1.84% | 3.15% | 4.35% | 6.25% | 0.37% | 1.93% | 1.9% | 2.27% | 1.09% | 5.08% | 0.08% | 7.67% | 1.14%
NS(=O)(=O)c1ccc(N/N=C2\C(=O)Nc3ccc(C(=O)NCCc4c[nH]cn4)cc32)cc1 | 12.4% | 1.45% | 0.59% | 2.48% | 2.03% | 3.95% | 3.57% | 16% | 61.4% | 8.6% | 49.1% | 11.8% | 56.3% | 82% | 98% | 2.81% | 4.11% | 1.48% | 4.85% | 7.88%
Cn1cc(C=C2C(=O)Nc3cccnc32)c2ccccc21 | 7.28% | 0.87% | 3.71% | 0.71% | 1.83% | 2.19% | 5.11% | 3.55% | 9.52% | 4.73% | 7.16% | 1.67% | 6.49% | 4.43% | 23.5% | 3.06% | 15.5% | 1.53% | 15.3% | 1.17%
O=C1NC(=O)C(c2ccccc2Cl)=C1Nc1cccc(O)c1 | 3.55% | -0.07% | 1.16% | 1.27% | 1.05% | 1.45% | 1.77% | 1.97% | 8.19% | 1.72% | 13.6% | 0.9% | 8.27% | 1.6% | 4.56% | 0.62% | 2.78% | 0.71% | 0.58% | 1.47%

Source: ChEMBL document CHEMBL1961873, “Compounds: GSK PKIS; Assays: Nanosyn kinase panel” (2012)
